From PubChem BioAssay (NCATS) come the findings set out here.

Assay [1] in a line: Cell Viability - LYMP2-010 (AID 981).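 Also: cells exposed to compound for 24 hours at 37 °C; % is scaled to controls: 0 for no effect and ±100 for the full control effect; nearly all actives have a fitted effect of over 55% in size.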 An outline of the steps:
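qHTS cytotoxicity, 1536-well: 2500 cells/well, 5 hr settle, 24 hr compound at 37 C, CellTiter-Glo 30 min RT, luminescence read. Decrease in ATP = toxicity; AC50 via standard Hill equation. Positive control tetraoctylammonium bromide.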

Assay [2] in a line: Cell Viability - LYMP2-012 (AID 982).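 Also: cellular ATP by luciferase luminescence where a drop means cytotoxicity; cells exposed to compound for one day before reading; 0% = DMSO only and full loss = 92 µM tetraoctylammonium bromide; nearly all actives have a fitted effect of over 55% in size.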
Assay [3] in a line: Cell Viability - LYMP2-014 (AID 983).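 Also: series mostly up to about 92 µM; plate controls were DMSO only for no effect and 92 µM tetraoctylammonium bromide for full effect; nearly all actives have a fitted effect of over 50% in size.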 The gist of the method:
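2500 cells/well, 5 hr 37 C; cpd 24 hr 37 C, complete medium; CellTiter-Glo 30 min RT, luminescence; ATP loss = toxicity; AC50 via Hill eqn; tetraoctylammonium bromide positive control.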

Assay [4] is described as follows: Cell Viability - LYMP2-016 (AID 984).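 Also: cells exposed to compound for 24 hours at 37 °C; % is scaled to controls: 0 for no effect and ±100 for the full control effect; nearly all actives have a fitted effect of over 55% in size.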 The gist of the method:
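Human lymphoblastoid LYMP2-016 cells, 2500 per well, treated with compounds for 24 h at 37 C. Viability read as intracellular ATP by CellTiter-Glo luminescence after 30 min at room temperature; AC50 from Hill fits of concentration-response.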

Assay [5] in a line: Cell Viability - LYMP2-018 (AID 985).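 Also: plate controls were DMSO only for no effect and tetraoctylammonium bromide at 92 µM for full effect; nearly all actives have a fitted effect of over 50% in size.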 The gist of the method:
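2500 cells/well; 5 hr 37 C; cmpd 24 hr 37 C, complete medium; CellTiter-Glo 30 min RT; luminescence. Tetraoctylammonium bromide positive control. AC50 via Hill fit.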

Assay [6] in a line: Cell Viability - LYMP2-020 (AID 986).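 Also: series mostly up to about 92 µM; plate controls were DMSO only for no effect and tetraoctylammonium bromide at 92 µM for full effect; nearly all actives have a fitted effect of over 55% in size.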 An outline of the steps:
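qHTS, 2500 cells/well; 5 hr then 24 hr compound exposure, 37 C; CellTiter-Glo luminescence after 30 min RT; ATP decrease taken as cytotoxicity; AC50 via Hill equation; tetraoctylammonium bromide positive control.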

A short description of assay [7]: Cell Viability - LYMP2-022 (AID 987). The gist of the method:
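Luminescent ATP read-out (CellTiter-Glo, 30 min, RT) after 24 hr, 37 C compound exposure of 2500 human lymphoblastoid cells/well in complete medium. Cytotoxicity taken as concentration-dependent ATP loss; AC50 from standard Hill equation.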

Assay [8] is described as follows: Cell Viability - LYMP2-024 (AID 988).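 Also: plate controls were DMSO only for no effect and 92 µM tetraoctylammonium bromide for full effect; nearly all actives have a fitted effect of over 60% in size.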 The gist of the method:
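ATP-based luminescence (CellTiter-Glo, 30 min RT) after 24 h compound exposure at 37 C of 2500 lymphoblastoid cells/well; decrease in ATP taken as cytotoxicity. qHTS concentration-response fitted to standard Hill equation for AC50.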

Assay [9] is described as follows: Cell Viability - LYMP2-026 (AID 989). Also: % is scaled to controls: 0 for no effect and ±100 for the full control effect; nearly all actives have a fitted effect of over 50% in size. An outline of the steps:
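qHTS cytotoxicity: 2500 cells/well, 5 hr 37 C, compound 24 hr 37 C, CellTiter-Glo 30 min RT, luminescence. Tetraoctylammonium bromide positive control. AC50 via standard Hill fit.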

Assay [10] can be described thus: Cell Viability - LYMP1-002 - Assay at 40 hr (AID 994).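 Also: 0% = DMSO only and full inhibition = 92 µM tetraoctylammonium bromide; nearly all actives have a fitted effect of over 60% in size.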 The gist of the method:
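qHTS cytotoxicity; 2500 cells/well, 5 hr 37 C settle, compound 40 hr 37 C. CellTiter-Glo, 30 min RT, luminescence (ATP). Concentration-response, Hill fit → AC50. Pos. ctrl tetraoctylammonium bromide.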

Assay [11] is described as follows: qHTS Assay for Identification of Small Molecule Inducers of Hypoxia Response (AID 2120; active = well fitted curve in the direction sought with a large enough effect in the signal ratio, with a control signal flat, not every such curve was filed as active; the % refers to the signal ratio; also: 0% is about no effect). The gist of the method: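 Read-out: CCF4 FRET emission ratio 460nm/530nm (excitation 405nm), converted to %Activity, with AC50 fitted across a compound titration. ME-180 cells carried an HRE-driven beta-lactamase reporter; compound exposure 17 h, 37 degrees C.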
A general note: Quantitative high-throughput screening tests each substance at several concentrations.

Assay [12] addresses Androgen receptor (Homo sapiens) (UniProt P10275). Nature of the assay: qHTS assay for small molecule agonists of androgen receptor signaling (AID 588515; active = well fitted curve in the direction sought with a large enough effect in the signal ratio, with a control signal flat; the % refers to the signal ratio; also: % is scaled to controls: 0 for no effect and ±100 for the full control effect). To be noted: AR-UAS-bla HEK293, beta-lactamase ratio, agonist 16 h; stronger effect = higher value. The gist of the method: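 Stimulation of an AR-responsive β-lactamase reporter in GripTite HEK293 cells was measured after 16 h compound exposure at 37 °C, via CCF4 fluorescence after 2 h RT. EC50 from Hill fits, normalized to R1881 at 30 nM.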

The target of assay [13] is Glucocorticoid receptor (Homo sapiens) (UniProt P04150). In words: qHTS assay for small molecule agonists of glucocorticoid receptor signaling (AID 588532; active = well fitted curve in the direction sought with a large enough effect in the signal ratio, with a control signal flat; the % refers to the signal ratio;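 also: 100% = dexamethasone at 0.1 µM and 0% = DMSO only wells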). To be noted: HeLa MMTV-bla, beta-lactamase ratio, agonist, 18 h; stronger effect = higher value; percent of dexamethasone control, DMSO zero. The gist of the method: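 Titration series, up to 92 uM, applied to GRE-bla HeLa cells for 18 h at 37 C. Detection by CCF4 FRET substrate after 2 h at RT.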
Sequence of Glucocorticoid receptor (Homo sapiens) (P04150 whole entry, looked up): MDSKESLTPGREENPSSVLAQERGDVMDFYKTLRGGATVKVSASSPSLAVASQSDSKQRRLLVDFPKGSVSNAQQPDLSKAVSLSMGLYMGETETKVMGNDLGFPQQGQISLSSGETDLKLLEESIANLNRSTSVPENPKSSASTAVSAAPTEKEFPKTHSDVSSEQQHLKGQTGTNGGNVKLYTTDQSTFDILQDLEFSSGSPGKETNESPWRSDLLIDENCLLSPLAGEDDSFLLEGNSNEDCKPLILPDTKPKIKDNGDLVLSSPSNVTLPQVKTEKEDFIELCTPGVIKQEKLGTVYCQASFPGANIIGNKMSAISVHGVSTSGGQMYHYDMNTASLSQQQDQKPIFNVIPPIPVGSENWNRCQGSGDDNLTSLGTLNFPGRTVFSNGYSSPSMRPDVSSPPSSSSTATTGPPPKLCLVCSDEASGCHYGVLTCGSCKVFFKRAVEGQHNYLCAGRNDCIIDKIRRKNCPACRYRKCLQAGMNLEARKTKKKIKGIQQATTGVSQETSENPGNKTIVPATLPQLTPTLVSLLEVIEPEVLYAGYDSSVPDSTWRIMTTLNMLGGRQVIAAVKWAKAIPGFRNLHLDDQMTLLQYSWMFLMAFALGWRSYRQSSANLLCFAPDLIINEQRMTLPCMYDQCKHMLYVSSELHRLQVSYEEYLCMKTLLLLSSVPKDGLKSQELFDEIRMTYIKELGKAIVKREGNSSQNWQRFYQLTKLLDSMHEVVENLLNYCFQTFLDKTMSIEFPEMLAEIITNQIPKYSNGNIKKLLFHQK

Assay [14] deals with Vitamin D3 receptor (Homo sapiens) (UniProt P11473). In words: qHTS assay for small molecule antagonists of vitamin D receptor signaling (AID 588541; calls by dose curve;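 also: receptor activated by calcitriol during compound treatment; series mostly up to about 77 µM; % is scaled to controls: 0 for no effect and ±100 for the full control effect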). An outline of the steps:
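VDR-UAS-bla HEK293T cells (2000/well, 2% charcoal-stripped FBS) were treated with titrated compounds plus 1-alpha,25-dihydroxyvitamin D3 (50 nM or 3 nM final) for 16 h at 37 C. CCF4 beta-lactamase fluorescence was read; Hill fits gave IC50.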

For assay [15] the target is unchanged. Nature of the assay: qHTS assay for small molecule agonists of vitamin D receptor signaling (AID 588543; calls by dose curve;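 also: 0% = DMSO basal and 100% = reference agonist control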). An outline of the steps:
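VDR-UAS-bla HEK293T cells, 2000/well, 2% charcoal-stripped FBS; compound titration 16 h at 37 C; CCF4 beta-lactamase ratio read. Normalized to 50 nM 1-alpha,25-dihydroxyvitamin D3 (100%) and DMSO; Hill fit gives EC50, efficacy.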

The target in assay [16] is Thyroid hormone receptor beta (Homo sapiens) (UniProt P10828). Nature of the assay: qHTS assay for small molecule agonists of thyroid hormone receptor beta signaling (AID 588545; calls by dose curve). An outline of the steps: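 Agonist-mode beta-lactamase reporter assay, HEK 293 cells, 2% charcoal/dextran FBS; cells plated 4 hrs, compound 18 hrs at 37 C, CCF4 2 hrs RT. Normalized to 10 nM T3 (100%) and DMSO (0%); Hill fit gives EC50, efficacy.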
Sequence of Thyroid hormone receptor beta (Homo sapiens) (P10828 whole entry, looked up): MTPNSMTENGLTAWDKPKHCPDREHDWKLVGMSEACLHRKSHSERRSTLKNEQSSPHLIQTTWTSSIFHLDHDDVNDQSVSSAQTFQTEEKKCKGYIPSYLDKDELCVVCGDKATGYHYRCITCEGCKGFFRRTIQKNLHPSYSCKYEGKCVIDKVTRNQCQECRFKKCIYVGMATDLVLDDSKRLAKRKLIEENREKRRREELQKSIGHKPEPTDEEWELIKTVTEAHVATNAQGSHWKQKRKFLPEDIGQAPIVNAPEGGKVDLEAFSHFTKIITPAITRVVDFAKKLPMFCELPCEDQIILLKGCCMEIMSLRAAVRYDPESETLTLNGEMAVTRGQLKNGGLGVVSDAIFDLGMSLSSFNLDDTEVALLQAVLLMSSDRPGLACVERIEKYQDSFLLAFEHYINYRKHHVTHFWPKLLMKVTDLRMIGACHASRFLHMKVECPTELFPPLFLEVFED

Assay [17] is described as follows: qHTS assay for small molecule antagonists of retinoid X receptor alpha signaling (AID 588546; active = well fitted inhibition curve with a large enough effect in the signal ratio, with a control signal flat, not every such curve was filed as active; the % refers to the signal ratio;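 also: cells stimulated with 9-cis-retinoic acid as agonist; % is scaled to controls: 0 for no effect and ±100 for the full control effect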). To be noted: HEK293T RXRa-UAS-bla, beta-lactamase ratio, antagonist mode; measured here: W530 green channel, cytotoxicity proxy. The gist of the method: (§1)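 Beta-lactamase reporter inhibition, read as CCF4 fluorescence ratio (ex 405, em 460/530 nm) after 2 h at RT. HEK293T UAS-bla cells, 2500/well, were stimulated with 9-cis-RA at 500 or 100 nM final alongside test compound for 18 h at 37 C.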

Assay [18] concerns the target Retinoic acid receptor RXR-alpha (Homo sapiens) (UniProt P19793). The description is as above. Conditions: HEK293T RXRa-UAS-bla, beta-lactamase ratio, antagonist mode. An outline of the steps:
as §1

Assay [19] concerns the target Thyroid hormone receptor beta (Homo sapiens) (UniProt P10828). Nature of the assay: qHTS assay for small molecule antagonists of thyroid hormone receptor beta signaling (AID 588547; active = well fitted inhibition curve with a large enough effect in the signal ratio, with a control signal flat, not every such curve was filed as active; the % refers to the signal ratio;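 also: cells stimulated with 0.4 nM T3 agonist during compound exposure; series mostly up to about 77 µM; % is scaled to controls: 0 for no effect and ±100 for the full control effect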). Conditions: TR-UAS-bla HEK293, beta-lactamase ratio, antagonist mode, 18 h. An outline of the steps:
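TR-UAS-bla GripTite HEK293 cells in 2% charcoal/dextran FBS medium were preincubated 4 h at 37 C, given compound (0.59 nM to 92 uM) plus 0.4 nM T3 (final) for 18 h, then CCF4 for 2 h at RT; Hill fit gave IC50.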

Assay [20] concerns the target Voltage-gated inwardly rectifying potassium channel KCNH2 (Homo sapiens) (UniProt Q12809). In words: qHTS Assay for Small Molecule Inhibitors of the Human hERG Channel Activity (AID 588834).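 Also: top concentration of the series differs between compounds; % is scaled to controls: 0 for no effect and ±100 for the full control effect; lower thallium flux fluorescence means stronger hERG block; nearly all actives have a fitted effect of over 50% in size.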 The gist of the method:
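Thallium serves as surrogate for K+ influx through BacMam-delivered hERG in U2OS cells. Compounds are added for about 10 minutes after dye loading; stimulation buffer then starts flux, monitored kinetically on FDSS.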

Assay [21] can be described thus: qHTS assay for small molecule activators of the p53 signaling pathway (AID 651743; active = well fitted activation curve with a large enough effect in the signal ratio, not every such curve was filed as active; the % refers to the signal ratio; also: series mostly up to about 92 µM; % of control where 0% means no effect). Conditions: HCT-116 p53RE-bla, beta-lactamase FRET ratio, 16 h; activation: stronger effect = higher value. The gist of the method: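 Here HCT-116 cells with an integrated p53-responsive beta-lactamase gene were incubated with compounds (16 hours, 37 C) after a 5-hour plating period; beta-lactamase activity was detected as fluorescence intensity via B/G FRET substrate.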

Assay [22] can be described thus: qHTS assay for small molecule disruptors of the mitochondrial membrane potential - 1 hr assay (AID 651754; calls by dose curve; also: % is scaled to controls: 0 for no effect and ±100 for the full control effect; nearly all actives have a fitted effect of over 35% in size). The gist of the method: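 Read-out: dye fluorescence at 490 nm ex/535 nm em (monomers) and 540 nm ex/590 nm em (aggregates) in HepG2 cells. Compound exposure 1 hr at 37C, followed by 30 min dye loading.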
A short description of assay [23]: qHTS assay for small molecule disruptors of the mitochondrial membrane potential - 5 hr assay (AID 651755; calls by dose curve; also: % is scaled to controls: 0 for no effect and ±100 for the full control effect; nearly all actives have a fitted effect of over 40% in size). An outline of the steps:
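Seed HepG2 overnight, add compound, incubate 5 hr at 37C and 5% CO2, stain 30 min with Mito-MPS, then measure monomer (490/535 nm) and aggregate (540/590 nm) fluorescence.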

The target of assay [24] is Tumor necrosis factor (Homo sapiens) (UniProt P01375). Nature of the assay: qHTS assay to identify small molecules that stimulate Tumor Necrosis Factor-alpha (TNF-alpha) secretion (AID 651757; active = well fitted curve in the direction sought with a large enough effect in the signal ratio; the % refers to the signal ratio; also: 0% is about no effect). The gist of the method:
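THP-1 cells, 3000/well; compound 17 hrs, 37 C; add cryptate/XL665 anti-TNF-alpha antibody pair; 3 hr RT; TR-FRET (HTRF) read of secreted TNF-alpha. Quantitative HTS format.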

Results filed as inconclusive are left out. Activity calls are given as the source filed them. Unless noted, calls follow the shape of the dose curve; as a rule, active = well fitted curve in the direction sought with a large enough effect; inconclusive = small, poorly fitted or top-dose-only effect, or another doubt; inactive = no such curve, though single readings can be large; an effect the other way counts as inactive or inconclusive.

Sequence of Vitamin D3 receptor (Homo sapiens) (P11473 whole entry, looked up): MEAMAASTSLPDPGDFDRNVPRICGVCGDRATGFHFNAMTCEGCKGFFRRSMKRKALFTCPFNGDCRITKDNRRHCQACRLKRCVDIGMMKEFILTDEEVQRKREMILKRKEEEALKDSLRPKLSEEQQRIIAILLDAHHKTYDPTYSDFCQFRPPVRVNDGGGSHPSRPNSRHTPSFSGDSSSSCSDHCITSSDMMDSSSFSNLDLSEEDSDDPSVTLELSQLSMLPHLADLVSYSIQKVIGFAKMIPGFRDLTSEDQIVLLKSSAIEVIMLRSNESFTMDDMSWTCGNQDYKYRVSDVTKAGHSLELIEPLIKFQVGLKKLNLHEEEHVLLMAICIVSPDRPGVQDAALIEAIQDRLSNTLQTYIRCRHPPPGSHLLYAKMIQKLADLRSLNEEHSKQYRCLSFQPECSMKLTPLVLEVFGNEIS
Sequence of Retinoic acid receptor RXR-alpha (Homo sapiens) (P19793 whole entry, looked up): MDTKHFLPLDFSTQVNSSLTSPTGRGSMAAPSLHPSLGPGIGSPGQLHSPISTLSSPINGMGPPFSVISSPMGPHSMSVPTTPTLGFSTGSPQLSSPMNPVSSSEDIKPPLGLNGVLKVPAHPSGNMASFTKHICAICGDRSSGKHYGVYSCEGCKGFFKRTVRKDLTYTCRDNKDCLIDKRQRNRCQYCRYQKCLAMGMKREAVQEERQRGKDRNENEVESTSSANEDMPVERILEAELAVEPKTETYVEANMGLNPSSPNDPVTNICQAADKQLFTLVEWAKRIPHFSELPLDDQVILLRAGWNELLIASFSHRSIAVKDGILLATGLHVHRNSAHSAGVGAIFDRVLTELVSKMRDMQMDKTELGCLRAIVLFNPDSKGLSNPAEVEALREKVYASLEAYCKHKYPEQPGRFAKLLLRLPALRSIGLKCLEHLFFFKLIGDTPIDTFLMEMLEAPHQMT
Sequence of Androgen receptor (Homo sapiens) (P10275 whole entry, looked up): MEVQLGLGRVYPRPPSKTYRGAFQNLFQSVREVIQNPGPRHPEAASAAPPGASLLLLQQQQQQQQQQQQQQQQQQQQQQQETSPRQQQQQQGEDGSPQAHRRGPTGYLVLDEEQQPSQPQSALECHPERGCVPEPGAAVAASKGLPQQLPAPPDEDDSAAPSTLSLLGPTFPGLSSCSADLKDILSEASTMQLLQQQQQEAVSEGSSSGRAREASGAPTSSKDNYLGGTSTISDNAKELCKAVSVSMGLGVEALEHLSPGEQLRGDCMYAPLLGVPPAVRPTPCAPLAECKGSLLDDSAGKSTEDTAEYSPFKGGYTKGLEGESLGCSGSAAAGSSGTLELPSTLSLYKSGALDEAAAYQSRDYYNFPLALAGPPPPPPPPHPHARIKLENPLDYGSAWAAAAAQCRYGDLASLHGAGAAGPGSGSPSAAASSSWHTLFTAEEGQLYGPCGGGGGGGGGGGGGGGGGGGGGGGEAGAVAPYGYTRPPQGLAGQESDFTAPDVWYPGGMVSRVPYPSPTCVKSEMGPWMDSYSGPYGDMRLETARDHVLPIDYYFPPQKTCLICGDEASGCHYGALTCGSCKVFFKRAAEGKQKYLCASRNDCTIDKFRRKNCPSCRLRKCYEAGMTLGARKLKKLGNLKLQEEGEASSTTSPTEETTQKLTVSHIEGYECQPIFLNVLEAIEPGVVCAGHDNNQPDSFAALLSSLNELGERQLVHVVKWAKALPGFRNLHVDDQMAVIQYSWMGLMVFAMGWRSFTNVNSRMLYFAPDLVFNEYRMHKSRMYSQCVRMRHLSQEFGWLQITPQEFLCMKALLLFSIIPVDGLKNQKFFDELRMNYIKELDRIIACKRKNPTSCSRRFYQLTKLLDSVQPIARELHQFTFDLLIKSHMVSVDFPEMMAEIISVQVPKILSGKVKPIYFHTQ
Sequence of Tumor necrosis factor (Homo sapiens) (P01375 whole entry, looked up): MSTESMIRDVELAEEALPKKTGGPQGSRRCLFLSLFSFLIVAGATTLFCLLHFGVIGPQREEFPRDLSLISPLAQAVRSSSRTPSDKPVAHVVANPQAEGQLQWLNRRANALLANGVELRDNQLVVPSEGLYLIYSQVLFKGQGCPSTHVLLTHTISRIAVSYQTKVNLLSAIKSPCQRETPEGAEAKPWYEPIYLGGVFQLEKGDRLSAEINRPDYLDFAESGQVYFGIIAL
Sequence of Voltage-gated inwardly rectifying potassium channel KCNH2 (Homo sapiens) (Q12809 whole entry, looked up): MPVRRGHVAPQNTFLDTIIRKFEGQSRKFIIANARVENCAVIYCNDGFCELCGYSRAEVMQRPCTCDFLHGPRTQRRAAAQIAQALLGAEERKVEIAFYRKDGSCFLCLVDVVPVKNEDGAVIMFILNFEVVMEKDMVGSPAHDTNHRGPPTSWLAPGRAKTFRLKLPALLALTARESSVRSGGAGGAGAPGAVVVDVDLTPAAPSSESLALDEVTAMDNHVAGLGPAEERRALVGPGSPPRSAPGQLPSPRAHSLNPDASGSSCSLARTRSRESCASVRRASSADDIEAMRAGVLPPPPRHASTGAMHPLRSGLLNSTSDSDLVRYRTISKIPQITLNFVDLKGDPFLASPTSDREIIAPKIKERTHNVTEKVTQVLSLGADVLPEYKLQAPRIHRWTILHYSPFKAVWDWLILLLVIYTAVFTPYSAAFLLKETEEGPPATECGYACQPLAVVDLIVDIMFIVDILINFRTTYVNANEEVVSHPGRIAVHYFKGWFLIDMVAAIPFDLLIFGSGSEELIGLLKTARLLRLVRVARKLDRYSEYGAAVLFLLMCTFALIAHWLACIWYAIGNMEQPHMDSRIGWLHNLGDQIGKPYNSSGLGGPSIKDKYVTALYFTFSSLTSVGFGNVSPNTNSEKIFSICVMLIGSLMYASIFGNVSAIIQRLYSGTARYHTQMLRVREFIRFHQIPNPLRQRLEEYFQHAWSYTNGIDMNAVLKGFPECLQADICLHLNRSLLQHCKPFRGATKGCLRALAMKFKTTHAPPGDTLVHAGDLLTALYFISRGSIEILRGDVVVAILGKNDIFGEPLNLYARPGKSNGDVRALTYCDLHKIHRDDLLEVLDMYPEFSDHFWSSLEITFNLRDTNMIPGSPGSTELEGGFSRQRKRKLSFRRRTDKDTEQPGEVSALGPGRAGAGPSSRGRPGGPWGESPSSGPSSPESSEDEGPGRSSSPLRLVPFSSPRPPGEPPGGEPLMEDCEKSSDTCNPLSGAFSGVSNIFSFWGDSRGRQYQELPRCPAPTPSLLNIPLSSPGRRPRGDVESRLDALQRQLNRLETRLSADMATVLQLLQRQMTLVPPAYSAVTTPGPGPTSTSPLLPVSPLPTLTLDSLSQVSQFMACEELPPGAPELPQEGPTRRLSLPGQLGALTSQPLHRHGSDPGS

In the case of `COC1=CC(=O)OC(CCc2ccccc2)C1` (centres undefined), the Potency result in assay [1], in [2], in [3], in assay [4], in assay [5] and in assay [6] was “inactive” throughout. Moreover, the Potency entry in assay [7], in assay [8], in assay [9], in assay [10], in assay [20] and in [22] was “inactive” in each case. In assay [23], the Potency entry was “inactive”. Also, the compound was called inactive in assay [11], in [14], in assay [15], in [16] and in assay [24]. The results for the activation in assay [12], in assay [13] and in [21] were -22.1% (inactive), -4.92% (inactive) and -2.49% (inactive), respectively. In addition, the max response was -2.34% in assay [17] and 14.2% (inactive) in assay [18]. Further, the activity change % (negative = inhibition) in assay [19] was 3.59% (inactive).
